Compound activity: PubChem BioAssay, Broad Institute
DENV2 CPE rescue = protects cells from dengue virus 2 cytopathic effect; DENV2-infected cells, cytopathic effect rescue, plate reader; CPE inhibition, % at 9.99 µM; 350,000 tested, 1.7% active; in the data active = CPE inhibition above about 20%, passing the limit was not always enough; inconclusive = no clear call, values can overlap the other calls; tested in BHK-21 cells;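 note: 0% = median of neutral control wells and 100% = median of positive control wells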
ERAP1 HTS inh = blocks human ERAP1 aminopeptidase activity; recombinant ERAP1, Leu-AMC fluorescence, 60 min; inhibition, % at 10.7 µM; Q9NZ08; 340,000 tested, 0.15% active;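 active = mean replicate inhibition of at least 30%, or all replicates individually reaching that 30% level; inactive = mean below 30% and not every replicate reaching it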;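 note: 0% = neutral control wells and 100% = L-leucinethiol positive control wells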
PDI inh = inhibitors of human protein disulfide isomerase | 350,000 tested, 0.052% active | PDI insulin aggregation turbidity, A650, 90 min | inhibition, % at 10 µM;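 active = mean inhibition across replicates of 30% or more, whatever share of single replicates reach that level; inconclusive = mean inhibition below 30% while every single replicate reaches 30%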
ERp5 inh = blocks human ERp5 reductase activity on insulin. Q15084. ERp5 insulin aggregation, absorbance 650 nm, 90 min. inhibition, % at 9.99 µM. 350,000 tested, 0.05% active. AID 651711;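 active = mean replicate inhibition above about 25%, with every replicate also reaching it, limit read from the data, passing the limit was not always enough; inconclusive = only one of those two criteria met; inactive = neither criterion met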
AF4-AF9 inh = inhibitors of human MLL-AF4/AF9 interaction; 350,000 tested, 0.47% active; inhibition, % at 10 µM; P42568; AlphaScreen, biotin-AF4 peptide binding to FLAG-AF9;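 active = every replicate reaching a set inhibition limit, whatever the replicate mean, cut at about 25% in these data; inconclusive = mean inhibition reaches that limit but some replicates miss it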;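 note: 0% = plate neutral control median and 100% = total signal loss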
Target sequence (P42568 whole entry, looked up): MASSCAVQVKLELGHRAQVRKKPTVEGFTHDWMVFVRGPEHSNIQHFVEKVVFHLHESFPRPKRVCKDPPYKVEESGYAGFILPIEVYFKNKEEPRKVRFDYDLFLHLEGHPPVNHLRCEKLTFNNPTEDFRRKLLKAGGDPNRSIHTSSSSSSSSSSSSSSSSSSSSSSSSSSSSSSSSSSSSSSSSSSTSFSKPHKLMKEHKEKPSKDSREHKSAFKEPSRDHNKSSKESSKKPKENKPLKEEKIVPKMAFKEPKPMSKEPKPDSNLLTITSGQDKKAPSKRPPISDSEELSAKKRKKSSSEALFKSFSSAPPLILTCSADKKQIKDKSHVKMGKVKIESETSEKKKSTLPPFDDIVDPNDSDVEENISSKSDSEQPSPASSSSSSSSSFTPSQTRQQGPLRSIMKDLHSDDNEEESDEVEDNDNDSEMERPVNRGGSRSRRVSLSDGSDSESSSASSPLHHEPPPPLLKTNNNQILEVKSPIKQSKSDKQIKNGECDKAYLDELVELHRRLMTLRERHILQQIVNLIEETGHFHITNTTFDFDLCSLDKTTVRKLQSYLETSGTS
An asterisk follows results filed as active; ? = inconclusive; . = no result shown. This is a sample that favours compounds with a hit; in the whole collection about 1.8% have one here.

SMILES	DENV2 CPE rescue	ERAP1 HTS inh	PDI inh	ERp5 inh	AF4-AF9 inh
CC(C)NC(=O)Nc1ccc2c(c1)C(=O)N([C@@H](C)CO)C[C@@H](C)[C@H](CN(C)C)O2	0	-2	.	-2	0
N#CCCn1cc(C(=O)CN2C(=O)NC3(CCc4ccccc43)C2=O)c2ccccc21 (stereo unspecified)	34*	-2	-6	2	0
O=C(Nc1ccc2c(c1)[C@H]1C[C@@H](CC(=O)N3CCCCC3)O[C@H](CO)[C@H]1O2)NC1CCCC1	56*	0	.	-1	1
CN1C(=O)c2cc(NC(=O)Nc3ccccc3F)ccc2OC[C@H]2O[C@H](CC(=O)NCc3ccc(-c4ccccc4)cc3)CC[C@@H]21	?	-3	.	5	-2
Cc1ccc(S(=O)(=O)Nc2ccc3c(c2)C(=O)N([C@H](C)CO)C[C@@H](C)[C@@H](CN(C)Cc2ccncc2)OCCCC[C@@H](C)O3)cc1	-5	-5	.	3	3
Cc1cc(=O)oc2c(CN3CCCCC3)c(O)ccc12	-2	46*	3	-6	-55
CCN(CC)CC(=O)N1CCCC(N2CCN(c3cccc(C(F)(F)F)c3)CC2)C1 (stereo unspecified)	30*	1	-2	-7	-7
O=c1c(OC2OC(CO)C(O)C(O)C2OC2OC(CO)C(O)C(O)C2O)c(-c2ccc(O)cc2)oc2cc(O)cc(O)c12 (stereo unspecified)	19	.	.	-1	-1
C[C@@H]1CCCCO[C@H](CN(C)C(=O)CCCN(C)C)[C@H](C)CN([C@@H](C)CO)C(=O)c2cc(NS(=O)(=O)c3cccs3)ccc2O1	-12	0	.	1	-1
CN(C)C(=O)c1cccc(-c2ccc([C@H]3[C@@H](CO)N4C(=O)CN(C(=O)C5CCCCC5)C[C@@H]34)cc2)c1	13	-2	.	1	-4
COc1ccccc1CNC(=O)C[C@H]1CC[C@@H]2[C@H](COC[C@H](O)CN2C(=O)Nc2ccc(Cl)cc2)O1	-13	-1	.	0	1
COc1ccc(CCNC(=O)CCCCC(=O)NCCc2ccc(OC)cc2)cc1	-2	1	-1	6	1
O=C1CC(c2ccccc2)Sc2ccccc2N1 (stereo unspecified)	.	.	-4	.	.
COCC(=O)Nc1ccc2c(c1)OC[C@H](C)N(C(=O)CC1CC1)C[C@H](C)[C@H](OC)CN(C)C2=O	31*	3	.	-3	0
C[C@@H]1CN([C@@H](C)CO)C(=O)Cc2cc(NC(=O)CCCCCC(=O)Nc3ccccc3N)ccc2O[C@@H]1CN(C)S(C)(=O)=O	3	0	.	16	-1
C[C@@H](NC(=O)[C@@H]1[C@@H](CO)[C@@H]2Cn3c(cccc3=O)[C@@H]2N1CC1CCCC1)c1ccccc1	156*	.	.	1	-18
C[C@@H]1CN([C@@H](C)CO)C(=O)c2cc(-c3ccccc3F)cnc2O[C@H]1CN(C)Cc1ccccc1	-4	1	.	1	0
CCC(=O)N1C[C@@H](C)[C@H](OC)CN(C)C(=O)c2cc(NC(=O)CC(F)(F)F)ccc2OC[C@@H]1C	-4	-3	.	-3	-2
[N-]=[N+]=NCc1ccccc1C[C@]1(C(=O)N2CCCCC2)N=C(c2ccc(OCCCO)cc2)O[C@H]1c1ccccc1	-4	-2	.	-4	2
O=C(C[C@H]1CC[C@@H]2[C@H](COC[C@H](O)CN2C(=O)c2ccccn2)O1)N1CCN(c2ccccc2)CC1	39*	-5	.	4	-10
C[C@@H]1CN([C@@H](C)CO)C(=O)Cc2cc(NC(=O)NC3CCCCC3)ccc2O[C@H]1CN(C)S(=O)(=O)c1ccc(F)cc1	-1	-1	.	-9	3
C[C@H](CO)N1C[C@H](C)[C@@H](CN(C)Cc2ccc(C(=O)Nc3ccccc3N)cc2)Oc2ccc(NC(=O)CCN3CCOCC3)cc2C1=O	-5	3	.	0	-4
Cc1noc(C)c1NC(=O)N(C)C[C@H]1OCc2ccccc2-c2c(n(C)c3ccccc23)C(=O)N([C@H](C)CO)C[C@@H]1C	-2	3	.	1	0
O=C(O)c1ccccc1NS(=O)(=O)c1cccc(C(F)(F)F)c1	.	.	0	.	.
NCCCC[C@H](N)c1nnc([C@H](CCC(=O)O)NC(=O)C2CCNCC2)o1	-13	4	-2	4	28*
SMILES	DENV2 CPE rescue	ERAP1 HTS inh	PDI inh	ERp5 inh	AF4-AF9 inh
O=C(NCCCCNC(=O)c1cccnc1Cl)c1cccnc1Cl	69*	0	2	-3	1
CN(C)CC#Cc1ccc([C@@H]2[C@H]3CN(CC4CC4)CCCCN3[C@H]2CO)cc1	-8	0	.	1	26*
O=C(Cc1ccncc1)NCC[C@@H]1CC[C@@H](NC(=O)Nc2cccc(F)c2)[C@@H](CO)O1	23*	-3	.	-4	1
N#Cc1cccc(-c2ccc([C@@H]3[C@H](CO)N4CCCCN(C(=O)Nc5ccc(F)cc5)C[C@@H]34)cc2)c1	26*	.	.	-4	.
CO[C@H]1CN(C)C(=O)c2cc(NC(=O)c3cnccn3)ccc2OC[C@H](C)N(C(C)=O)C[C@@H]1C	-3	3	.	-6	-3
c1ccc(CN2CCC(=NNc3nc4ccccc4[nH]3)CC2)cc1	1	-2	1	-4	34*
Cc1ccc(OCc2nc(-c3ccc(-n4cccc4)cc3)no2)cc1C	-14	5	4	0	38*
COc1ccccc1CCC(=O)Nc1ccc2c(c1)c(=O)n(C)n2C	-7	38*	-9	8	0
O=C(C1CCCC1)N1C[C@@H]2[C@H](c3ccccc31)[C@H](CO)N2C(=O)Cc1ccccn1	0	-2	.	2	-1
O=S(c1ccccc1O)S(=O)c1ccccc1O (stereo unspecified)	-5	99*	15	-2	11
Cc1ccc(S(=O)(=O)N(C)C[C@@H]2OCCCC[C@H](C)Oc3ccc(NC(=O)C4CCCCC4)cc3C(=O)N([C@H](C)CO)C[C@@H]2C)cc1	24*	.	.	.	.
O=C(c1cccc(F)c1)N1CC[C@@H]2[C@H]1c1cc(-c3ccccc3)ccc1N[C@@H]2CO	46*	-2	.	3	4
O=C(c1ccc(F)cc1)N1CC(=O)N2[C@H](C1)[C@@H](c1ccc(C#CC3CCCC3)cc1)[C@@H]2CO	17	-5	.	1	3
COCCNC(=O)C1(C)CCN(C(=O)c2cc(C(C)(C)C)nn2C)C1 (stereo unspecified)	38*	-1	-35	6	-3
NCC[C@H](O)C(=O)N[C@@H]1C[C@H](N)[C@@H](O[C@H]2O[C@H](CN)[C@@H](O)[C@H](O)[C@H]2O)[C@H](O)[C@H]1O[C@H]1O[C@H](CO)[C@@H](O)[C@H](N)[C@H]1O	?	-1	3	-3	62*
C[C@H](CO)N1C[C@H](C)[C@@H](CN(C)C(=O)c2ccncc2)Oc2ncc(C#CC3CCCCC3)cc2C1=O	6	0	.	1	3
Clc1ccc(C2=NCCn3nc4ccccc4c32)cc1	?	0	-1	5	9
Cc1ccccc1S(=O)(=O)N1[C@@H](c2ccc(Br)cc2)C(C(=O)O)=CC[C@H]1c1ccc(Cl)cc1	4	.	10	3	0
COc1cccc(S(=O)(=O)N2CC3(CN(C(=O)Nc4ccc(F)cc4)[C@H](CO)c4[nH]c5cc(OC)ccc5c43)C2)c1	128*	.	.	.	1
